Unmarked numbers belong to inactive results. Results filed as inconclusive are left out. Where a call stands in place of a potency, no number is given. Activity calls are given as the source filed them. Unless noted, the call rests on the fitted dose curve; in most records, active means well fitted curve in the direction sought with a large enough effect in the repeat runs; inconclusive means weak or mixed curves; inactive means no such curve, though single readings can be large; an effect the other way counts as inactive or inconclusive.
What was measured:
[1] = qHTS assay to identify small molecule agonists of the hypoxia (HIF-1) signaling pathway - cell viability counter screen (AID 1224844; calls by dose curve; further: nearly all actives have a fitted effect of over 50% in size); conditions: HRE-bla ME-180 viability, CellTiter-Glo luminescence, 17 h; series mostly up to 76.8 µM
How it was run: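 Multiplexed with the HRE beta-lactamase assay, this viability read used CellTiter-Glo luminescence (30 min, RT) on HRE-bla ME-180 cells treated 17 hrs with compounds in 0.5% dialyzed FBS medium.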

[2] = qHTS assay to identify small molecule agonists of H2AX (AID 1224845; active means well fitted activation curve with a large enough effect in the signal ratio in the repeat runs, not every such curve was filed as active; the % refers to the signal ratio); conditions: CHO-K1 phospho-H2AX Ser139 HTRF, 3 h; series mostly up to 154 µM
How it was run: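 Phospho-H2AX Ser139 measured by HTRF (ex 320 nm; em 665 and 620 nm) after 24 hr antibody incubation. Compounds, 15 concentrations, 0.76% DMSO, were applied to CHO-K1 cells for 3hr at 37C before lysis.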

[3] = qHTS assay to identify small molecule agonists of the hypoxia (HIF-1) signaling pathway (AID 1224846; active means well fitted activation curve with a large enough effect in the signal ratio in the repeat runs, not every such curve was filed as active; the % refers to the signal ratio); conditions: HRE-bla ME-180 cells, beta-lactamase ratio, 17 h; series mostly up to 76.8 µM
How it was run: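 Hypoxia-pathway activation was scored as increased beta-lactamase from an HRE-controlled reporter in ME-180 cells; plated at 2,000 cells per well with 0.5% dialyzed FBS, they were exposed 17 hrs to compounds and then given CCF4-AM.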

[4] = qHTS assay to identify small molecule agonists of H2AX - cell viability counter screen (AID 1224847; calls by dose curve; further: top concentration of the series differs between compounds; nearly all actives have a fitted effect of over 30% in size); conditions: CHO-K1 viability, CellTiter-Glo luminescence, 3 h; series mostly up to 154 µM
How it was run: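 Quantitative HTS viability measurement: CHO-K1 wild-type cells in serum (10% FBS) medium, short 3 hr drug exposure at 37C with 0.76% DMSO, CellTiter-Glo luminescent detection.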

[5] = qHTS assay to identify small molecule antagonists of the estrogen related receptor (ERR) signaling pathway from Tox21 library (AID 1224848); conditions: ERR reporter cell line, luciferase antagonist mode, 18 h; series mostly up to 92.4 µM; further: nearly all actives have a fitted effect of over 50% in size; further: potency means the concentration at half of the fitted maximal effect
How it was run: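 Reading was by luminescence 30 min after ONE-Glo addition. Before that, ERR cells at 2,000 per well had rested 6 h at 37 C/5% CO2 and then received pin-tooled compounds in DMSO for 18 h at 37 C.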

[6] = qHTS assay to identify small molecule agonists of the estrogen related receptor (ERR) signaling pathway from Tox21 library (AID 1224849; calls by dose curve; further: nearly all actives have a fitted effect of over 15% in size); conditions: ERR reporter cell line, ONE-Glo luciferase, 18 h; at 92.4 µM (top of the series) unless noted
How it was run: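 Six hours post-seeding at 37 C/5% CO2, ERR cells receive DMSO-solubilised compounds; after 18 h at 37 C, ONE-Glo reagent is applied and luminescence recorded.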

[7] = qHTS RealTime-Glo MT Cell Viability Assay in HepG2 cells - 24 hour (AID 1224867); conditions: RealTime-Glo luminescence; series mostly up to 76.8 µM; further: nearly all actives have a fitted effect of over 50% in size
How it was run: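 qHTS, HepG2, 600 cells/well, RealTime-Glo (NanoLuc + prosubstrate) added with cells; 5 h preincubation; DMSO compound addition; 37 C; luminescence at 0/8/16/24/32/40 h.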

[8] = qHTS RealTime-Glo MT Cell Viability Assay in HEK293 cells - 32 hour (AID 1224868); conditions: RealTime-Glo luminescence; series mostly up to 76.8 µM; further: nearly all actives have a fitted effect of over 50% in size; further: potency means the concentration at half of the fitted maximal effect
How it was run: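 Assay medium contained NanoLuc luciferase plus cell-permeant prosubstrate, added with HEK293 cells at 600 cells/well. After 5 h at 37 C/5% CO2 compounds were added; plates stayed at 37 C for 40 h with serial luminescence reads.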

[9] = A CellTox Green Cytotoxicity Assay to monitor cytotoxicity in HEK293 cells - 0 hour (AID 1224869); conditions: CellTox Green fluorescence; series mostly up to 76.8 µM; further: nearly all actives have a fitted effect of over 50% in size
How it was run: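 Seeding of HEK293 cells together with cytotoxicity dye preceded a 5 h incubation at 37 C/5% CO2. Test compounds in DMSO were then added and fluorescence monitored across 40 h.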

[10] = qHTS RealTime-Glo MT Cell Viability Assay in HepG2 cells - 40 hour (AID 1224870); conditions: RealTime-Glo luminescence; series mostly up to 76.8 µM; further: nearly all actives have a fitted effect of over 50% in size; further: potency means the concentration at half of the fitted maximal effect
How it was run: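 Real-time viability: cells seeded at 600 per well together with NanoLuc and cell-permeant prosubstrate, compounds added after 5 h incubation. Luminescence tracked at 0, 8, 16, 24, 32 and 40 h of exposure.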

| SMILES | Potency [1] | Potency [2] | outcome [3] | Potency [4] | Potency [5] | activity change, positive = activation [6] | Potency [7] | Potency [8] | Potency [9] | Potency [10] |
| --- | --- | --- | --- | --- | --- | --- | --- | --- | --- | --- |
| CC(=O)CCc1ccc2c(c1)OCO2 | inactive | inactive | inactive | inactive | inactive | -0.0233% | inactive | inactive | inactive | inactive |
| O=CNC(N1CCN(C(NC=O)C(Cl)(Cl)Cl)CC1)C(Cl)(Cl)Cl (stereo unspecified) | inactive | inactive | inactive | inactive | inactive | 2.23% | inactive | inactive | inactive | inactive |
| CCS(=O)(=O)CCSP(=O)(OC)OC | inactive | inactive | inactive | inactive | inactive | 13.8% | inactive | inactive | inactive | inactive |
| COc1cc(OC)nc(Sc2cccc(Cl)c2C(=O)O)n1 | inactive | inactive | inactive | inactive | inactive | 0.33% | inactive | inactive | inactive | inactive |
| C[C@]12CC[C@H]3[C@@H](CCC4=CC(=O)CC[C@@]43C)[C@@H]1CC[C@@H]2C(=O)O | inactive | inactive | inactive | inactive | inactive | -8.07% [at 42.5 µM] | inactive | inactive | inactive | inactive |
| CC1CCC(=O)O1 (stereo unspecified) | inactive | inactive | inactive | inactive | inactive | -6.79% | inactive | inactive | inactive | inactive |
| Fc1ccc(C2(Cn3cncn3)OC2c2ccccc2Cl)cc1 (stereo unspecified) | inactive | inactive | inactive | inactive | 48.6 µM (active) | -40.8% | inactive | 43.6 µM (active) | inactive | inactive |
| N#CCNCC#N | inactive | inactive | inactive | inactive | inactive | 2.04% | inactive | inactive | inactive | inactive |
| Cc1cc(C)nc(Nc2ccccc2)n1 | inactive | inactive | inactive | inactive | inactive | – | inactive | inactive | inactive | inactive |
| CCOC(=O)C1(c2ccccc2)CCN(CCc2ccc(N)cc2)CC1 | inactive | inactive | inactive | inactive | inactive | -11.7% [at 42.5 µM] | inactive | inactive | inactive | inactive |
| CCOC(=O)CP(=O)(OCC)OCC | inactive | inactive | inactive | inactive | inactive | 4.99% | inactive | inactive | inactive | – |
| C[N+](=O)[O-] | inactive | inactive | inactive | inactive | inactive | 6.34% | inactive | inactive | inactive | inactive |
| CCC(C)n1c(=O)[nH]c(C)c(Br)c1=O (stereo unspecified) | inactive | inactive | inactive | inactive | inactive | -4.95% | inactive | inactive | inactive | inactive |
| CN(C)CCc1ccc(O)cc1 | inactive | inactive | inactive | inactive | inactive | 5.13% [at 42.5 µM] | inactive | – | inactive | inactive |
| COc1cc(C[C@@H](C)N)c(OC)cc1C | inactive | inactive | inactive | inactive | inactive | -3.22% | inactive | inactive | inactive | – |
| C#CCN1C(=O)COc2cc(F)c(N3C(=O)C4=C(CCCC4)C3=O)cc21 | inactive | inactive | inactive | inactive | – | -22.6% | inactive | inactive | inactive | – |
| COc1cc(OC)nc(NC(=O)NS(=O)(=O)c2ncccc2OCC(F)(F)F)n1 | inactive | inactive | inactive | inactive | inactive | 9.4% | inactive | inactive | inactive | inactive |
| Cc1ncc2n1-c1ccc(Cl)cc1C(c1ccccc1F)=NC2 | inactive | inactive | inactive | inactive | inactive | 12.1% [at 42.5 µM] | inactive | – | inactive | inactive |
| CCCCCCI | inactive | inactive | inactive | inactive | inactive | -0.122% | – | inactive | inactive | 24.6 µM (active) |
| ClCCOCOCCCl | inactive | inactive | inactive | inactive | inactive | -2.74% | inactive | inactive | inactive | inactive |
| CNC(=O)Oc1ccc(N(C)C)c(C)c1 | inactive | inactive | inactive | inactive | inactive | – | inactive | inactive | inactive | – |
| N#CCBr | inactive | inactive | inactive | inactive | inactive | 0.914% | inactive | inactive | inactive | – |
| COC(=O)C(C)Oc1ccc(Oc2ccc(Cl)cc2Cl)cc1 (stereo unspecified) | inactive | inactive | inactive | inactive | – | -14.6% | inactive | inactive | inactive | – |

| SMILES | Potency [1] | Potency [2] | outcome [3] | Potency [4] | Potency [5] | activity change, positive = activation [6] | Potency [7] | Potency [8] | Potency [9] | Potency [10] |
| --- | --- | --- | --- | --- | --- | --- | --- | --- | --- | --- |
| CCCCC(=O)Cl | inactive | inactive | inactive | inactive | inactive | -5.15% | inactive | inactive | inactive | inactive |
| CC1CCCCC1NC(=O)Nc1ccccc1 (stereo unspecified) | inactive | inactive | inactive | inactive | inactive | 4.71% | inactive | – | inactive | inactive |
| N#Cc1c(Cl)cccc1Cl | inactive | inactive | inactive | inactive | inactive | 7.33% | inactive | inactive | inactive | inactive |
| COCC(=O)N(c1c(C)cccc1C)N1CCOC1=O | inactive | inactive | inactive | inactive | inactive | 0.713% | inactive | inactive | inactive | inactive |
| CC(=O)Nc1cc([As](=O)(O)O)ccc1O | inactive | inactive | inactive | inactive | inactive | -16.7% [at 42.5 µM] | inactive | inactive | inactive | inactive |
| CNC(=O)N(C)c1nc2ccccc2s1 | inactive | inactive | inactive | inactive | inactive | 89.8% (active) | inactive | inactive | inactive | inactive |
| O=NN1CCN(N=O)CC1 | inactive | inactive | inactive | inactive | inactive | 3% | inactive | inactive | inactive | inactive |
| O=C1CN=C(c2ccccc2)c2cc([N+](=O)[O-])ccc2N1 | inactive | inactive | inactive | inactive | inactive | – | inactive | inactive | inactive | inactive |
| ClCCCN1CCN(c2cccc(Cl)c2)CC1 | inactive | inactive | inactive | inactive | inactive | -4.21% [at 42.5 µM] | inactive | inactive | inactive | inactive |
| CCS(=O)(=O)C(C)(C)S(=O)(=O)CC | inactive | inactive | inactive | inactive | inactive | 3.77% [at 42.5 µM] | inactive | inactive | inactive | inactive |
| CC(Cl)(Cl)[N+](=O)[O-] | inactive | inactive | inactive | inactive | inactive | 2.67% | inactive | inactive | inactive | inactive |
| CCN(CC)CCOC(=O)C(C)(c1ccccc1)c1ccccc1 | inactive | inactive | inactive | inactive | inactive | 0.519% [at 42.5 µM] | inactive | inactive | inactive | inactive |
| [O]=[Cd] | inactive | inactive | inactive | inactive | – | -14% | inactive | inactive | inactive | inactive |
| CN1CCC(O)(c2ccc(F)cc2)C(C(=O)c2ccc(F)cc2)C1 (stereo unspecified) | inactive | inactive | inactive | inactive | inactive | 0.426% [at 42.5 µM] | inactive | inactive | inactive | – |
| OCCBr | inactive | inactive | inactive | inactive | – | – | inactive | inactive | inactive | inactive |
| CCC1(c2ccccc2)C(=O)N=C(O)NC1=O (stereo unspecified) | inactive | inactive | inactive | inactive | – | – | inactive | inactive | inactive | inactive |
| Nc1cnn(-c2ccccc2)c(=O)c1Cl | inactive | inactive | inactive | inactive | – | – | inactive | inactive | inactive | inactive |
| CCOP(=O)(N=C1SCCS1)OCC | inactive | inactive | inactive | inactive | – | – | inactive | inactive | inactive | inactive |
| C[N+](C)=CCl | inactive | inactive | inactive | inactive | – | – | inactive | inactive | inactive | – |
| Fc1cc(Br)ccc1CBr | inactive | inactive | inactive | inactive | – | – | inactive | inactive | inactive | – |
| O=P(O)(Oc1ccccc1)Oc1ccccc1 | inactive | inactive | inactive | inactive | – | – | inactive | inactive | inactive | – |
| CN1C[C@@H](NS(=O)(=O)N(C)C)C[C@@H]2c3cccc4c3c(cn4C)C[C@H]21 | inactive | inactive | inactive | inactive | – | – | inactive | inactive | inactive | – |
| O=C(O)c1cccc(Cl)c1 | inactive | inactive | inactive | inactive | – | – | inactive | inactive | inactive | inactive |

Reference: PubChem BioAssay (Tox21)
